USP17 block – inhibitors of human USP17 deubiquitinase; A8MUK1; purified USP17, Ub-rhodamine cleavage fluorescence, 3 h; inhibition, % at 50 µM; 47,000 tested, 6.5% active
OTUD3 inh – human OTUD3 deubiquitinase inhibition | Q5T2D3 | purified OTUD3, Ub-rhodamine fluorescence, 2 h | inhibition, % at 25 µM | 47,000 tested, 0.7% active | AID 1645858
USP30 inh – inhibitors of human USP30 deubiquitinase; Q70CQ3; purified USP30, Ub-rhodamine cleavage fluorescence; inhibition, % at 25 µM; 47,000 tested, 5.3% active
Target sequence (Q70CQ3 whole entry, looked up): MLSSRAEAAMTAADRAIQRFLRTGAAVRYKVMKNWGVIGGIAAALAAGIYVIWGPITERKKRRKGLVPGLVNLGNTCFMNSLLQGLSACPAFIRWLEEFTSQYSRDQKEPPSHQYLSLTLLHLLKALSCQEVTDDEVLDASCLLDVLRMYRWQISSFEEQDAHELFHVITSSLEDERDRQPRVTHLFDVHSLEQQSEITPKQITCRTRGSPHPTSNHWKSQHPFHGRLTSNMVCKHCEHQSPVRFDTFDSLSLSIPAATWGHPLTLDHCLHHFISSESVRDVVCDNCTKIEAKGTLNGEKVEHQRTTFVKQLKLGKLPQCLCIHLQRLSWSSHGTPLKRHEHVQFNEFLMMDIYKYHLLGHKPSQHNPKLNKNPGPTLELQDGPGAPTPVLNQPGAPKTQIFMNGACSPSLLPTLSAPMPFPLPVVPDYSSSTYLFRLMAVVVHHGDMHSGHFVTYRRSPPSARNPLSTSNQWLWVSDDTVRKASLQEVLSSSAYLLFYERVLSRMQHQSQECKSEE
USP28 inh – human USP28 deubiquitinase inhibition. purified USP28, Ub-rhodamine cleavage fluorescence, 30 min. 47,000 tested, 3% active. inhibition, % at 25 µM
Active calls of the source: *; . = no result given. Most compounds without a hit are left out; they make up all but 12% or so of the library. Rule as the data show it: active = inhibition above about 30%; inactive = the rest.

SMILES | USP17 block | OTUD3 inh | USP30 inh | USP28 inh
Cn1nc(C(=O)N2CCC3(CC2)OCCO3)c2c1-c1ccccc1SC2 | -2.4 | 0.5 | 9.9 | -5.1
Cc1ccc(-n2c(=O)c3ccccc3n(Cc3c(F)cccc3Cl)c2=O)cc1 | 61.8* | 3.3 | -0.2 | 5.6
O=C(Nc1cnn(-c2ncc(N3CCCC3)cn2)c1)c1ccccn1 | -18.2 | -55.6 | -202.5 | -30.8
COc1ccc(-c2c3c4n(c(-c5ccc(Cl)c(Cl)c5)cn4c2C(=O)Nc2ccccc2Cl)CCCC3)cc1 | -3.6 | -9.2 | -18.2 | -7.8
COc1cccc(C2CC(=O)Nc3n[nH]c(C)c32)c1OCc1ccccc1C (stereo unspecified) | 5.4 | -0.1 | 33.5* | 9.0
Cc1ncc(-c2ccccn2)c(-c2ccc(CNC(=O)CC3C=CCC3)cc2)n1 (stereo unspecified) | -15.9 | -7.3 | -25.3 | -6.7
COc1ccc(C2CC(=O)Nc3c2sc(C(=O)O)c3-c2ccc(C)cc2)cc1O (stereo unspecified) | -0.1 | -3.4 | -4.5 | -8.2
Cc1ccc(NC(=O)N2CCC3(CC2)N=C(c2ccccc2)C(=O)N3)cc1C | 37.1* | 13.8 | 23.5 | 7.8
CC(NCC(=O)Nc1cc(S(=O)(=O)N2CCCCCC2)ccc1Cl)c1ccccc1 (stereo unspecified) | 17.9 | 28.5 | 42.9* | 17.5
Cn1c(COc2ccccc2)nnc1SCC(=O)Nc1ccc(N2CCOCC2)cc1 | 21.6 | 13.8 | 31.1* | 58.1*
CCn1nccc1C1CCCN1S(=O)(=O)c1ccc2c(c1)OCCO2 (stereo unspecified) | -7.3 | 2.4 | 8.5 | -0.5
Cc1nnc(NC(=O)c2cc3c([nH]c4ccccc43)c(C)n2)s1 | -36.3 | -23.0 | -72.7 | -5.0
COc1ccc(C(C(=O)NC2CCCCC2)N(C(=O)CCCC(=O)Nc2ccccn2)c2ccccc2C)cc1 (stereo unspecified) | 56.4* | -6.0 | 10.8 | 5.8
CCOc1ccc(NC(=O)COc2cccc3c2CCN(CC)C3=O)cc1 | -0.6 | -0.3 | -1.0 | 74.7*
CC1CC(=O)c2cnc(N3CC(C)CC(C)C3)nc2C1 (stereo unspecified) | 7.9 | 3.2 | 7.4 | -0.6
CCCCCC(=O)C(CCCC)c1oc(=O)c(CCCC)c(O)c1CCCC (stereo unspecified) | 30.3* | 17.4 | 25.2 | 14.4
Nc1c(-c2ccc(Cl)cc2)cnc2nc(Sc3ncc(C(F)(F)F)cc3Cl)nn12 | 26.2 | 30.5* | 33.0* | 5.6
COc1cnc(CSc2ccc(C)cc2)cc1OCC(=O)Nc1ccccc1 | 5.8 | -14.5 | 35.6* | -5.9
CNC(=O)/C=C/C(C)=C/C(C)C(=O)c1ccc(N(C)C)cc1 (stereo unspecified) | 6.0 | 0.3 | -30.4 | 2.1
Cc1sc2c(C3CCN(C(=O)C(C)NC4CCS(=O)(=O)C4)CC3)nc(C)n2c1C (stereo unspecified) | 12.4 | 3.3 | 0.0 | -3.4
COC(=O)c1c(-c2c(Cl)cccc2Cl)noc1/C=C/Nc1ccc(C(=O)O)cc1 | 6.8 | 1.8 | -35.1 | 30.8*
COc1cc(OC)c(OC)cc1CC1C(=O)Nc2ccccc21 (stereo unspecified) | -26.0 | -4.8 | . | .
Cn1c(=O)c2c(ncn2CC(=O)OCc2cc([N+](=O)[O-])cc3c2OCOC3)n(C)c1=O | -5.5 | -5.9 | -0.1 | -0.3
COc1ccc(/C=C/C(=O)Nc2cc(C)ccn2)cc1 | 12.5 | 3.5 | 29.4 | 46.3*
COc1cccc(CNC(=O)c2[nH]nc3c2CCc2ccccc2-3)c1 | 11.5 | 9.7 | 7.3 | 24.1
SMILES | USP17 block | OTUD3 inh | USP30 inh | USP28 inh
O=C(CN(Cc1ccccc1)S(=O)(=O)c1ccc(Cl)cc1)Nc1ccc(N2CCOCC2)cc1 | 18.5 | -1.7 | -27.2 | 2.0
Cc1ccc2[nH]c(=O)c(CN(CC3COCCO3)C(=O)Nc3ccccc3Cl)cc2c1 (stereo unspecified) | . | -3.3 | -1.4 | -2.4
O=C(NCCn1cc(SCC(=O)N2CCOCC2)c2ccccc21)c1ccc(Cl)cc1Cl | -3.5 | 1.7 | 4.3 | -0.9
Cc1ccc(Nc2nc(NCCc3ccccc3)nc3c2cnn3C)cc1 | 73.5* | -0.1 | 15.7 | -9.4
Cc1ccc(-c2n[nH]c3c2CN(S(=O)(=O)c2cn(C)cn2)CC3)cc1 | 0.0 | 16.1 | 20.7 | 5.9
Cc1nc(N[C@@H](Cc2ccccc2)C(=O)O)c2oc3ccccc3c2n1 | 3.6 | 2.6 | -7.5 | 0.2
O=C(Cc1nnc(-c2ccccn2)o1)NCc1ccc(F)cc1Cl | -2.7 | -4.6 | -12.1 | -6.6
O=C(c1cnco1)N1CCCCC1c1ncc(Cc2ccc(Cl)cc2)o1 (stereo unspecified) | 11.3 | 10.8 | 3.6 | -240.3
CCCCOc1cccc(C(=O)Nc2nc3ccc(S(C)(=O)=O)cc3s2)c1 | 26.1 | 18.1 | 36.5* | 12.1
Oc1cccc2c(-c3ccc(O)c4c(O)cccc34)ccc(O)c12 | 98.1* | 76.4* | 93.8* | 92.4*
CSc1ncn(-c2nc(N(C)C)nc(N3CCCCCC3)n2)n1 | 5.0 | 7.3 | 17.7 | 26.3
CN(C)c1nc(NCc2ccccc2)nc(Oc2ccc(=O)[nH]n2)n1 | 8.9 | 9.5 | 30.9* | 32.7*
COc1ccc(CNC(=O)c2cccc(-c3cnc(N4CCCC4)nc3)c2)cc1 | 45.2* | -0.5 | 49.3* | 0.0
CNc1nc(C2CCN(C(=O)c3ccccn3)CC2)nc2c1CN(C)CC2 | -44.6 | -33.5 | -150.0 | -33.4
O=C(NCc1cccnc1)c1csc(Cc2ccccc2Cl)n1 | 6.5 | 2.2 | 14.2 | 27.3
Cc1ccc2nc(-c3cccc(-c4nc5ccc(C)cc5[nH]4)n3)[nH]c2c1 | 53.9* | -11.1 | -27.0 | -10.5
COCCN1C[C@@]23CN(C(=O)c4ccccn4)C[C@@H](C[C@@H]2S1(=O)=O)O3 | 6.3 | 7.4 | 19.4 | 6.4
Cc1cccn2c(=O)c(C(=O)NCc3cccc(Cl)c3)cnc12 | 4.7 | 10.9 | 26.0 | -16.7
O=C(Nc1ccc(-c2cn3ccsc3n2)cc1)c1ccccc1Br | 17.1 | 12.7 | 36.9* | 16.8
Cc1cc(-c2cnc(N3CCCCC3)nc2C2CCN(c3cnccn3)CC2)on1 | 16.8 | 6.3 | 34.4* | 8.4
O=C1c2c(O)cc(O)cc2OC(c2ccc(O)c(O)c2)C1O (stereo unspecified) | 65.0* | 62.2* | 59.6* | 55.8*
CC(=O)N1CCOc2cc(S(=O)(=O)N3CCCC3c3cc(C)no3)ccc21 (stereo unspecified) | 6.6 | 19.3 | 20.3 | 51.7*
COCC(=O)N1CCC([C@@H]2C[C@H](C(F)(F)F)n3nc(C(C)(C)C)cc3N2)CC1 | 51.1* | 0.0 | . | .
Cc1cc(C)nc(NC(=O)c2ccn(COc3ccc(F)cc3)n2)c1 | 3.7 | 12.6 | 32.4* | 4.5
Cc1nc2ccc(NC(=O)COc3ccccc3F)cc2s1 | -6.9 | -7.5 | -10.4 | -4.0
SMILES | USP17 block | OTUD3 inh | USP30 inh | USP28 inh
O=C(NCc1ccc(-c2nc3cnccc3o2)cc1)c1ccccc1F | 67.7* | 8.2 | 13.1 | 19.5
O=C(CSc1nnnn1-c1ccccc1)NC(C(=O)O)(c1ccccc1)c1ccccc1 | 7.1 | 1.2 | 5.0 | -1.1
CCn1cc(-c2cc(C(=O)Nc3cnn(Cc4cccc(F)c4)c3)c3ccccc3n2)cn1 | 62.9* | -9.2 | 1.3 | -12.6
CCOc1ccc(NC(=O)CSc2nnc(-c3ccccn3)n2Cc2ccco2)cc1 | -33.2 | -9.7 | -38.2 | -9.1
O=C(c1cc2c(=O)n3ccccc3nc2n1Cc1ccccc1)N1CCCCCC1 | -9.5 | -4.1 | -15.3 | -9.8
Cc1cc(C(=O)CSc2nc3ccccc3[nH]2)c(C)n1Cc1ccco1 | 50.2* | 2.5 | -49.9 | 25.4
